Measured values from PMC7826789 (International Journal of Molecular Sciences, 2021).

Legend:
Conditions in all cases: Compound Concentration (nM):1000
[1] = tested on: ABL1(Q252H)-phosphorylated
[2] = tested on: ABL1(T315I)-nonphosphorylated
[3] = tested on: ABL1(T315I)-phosphorylated
[4] = tested on: ABL1(Y253F)-phosphorylated
ABL1-nonphosphorylated = tested on: ABL1-nonphosphorylated
ABL1-phosphorylated = tested on: ABL1-phosphorylated
ABL2 = tested on: ABL2
ACVR1B = tested on: ACVR1B
ACVR1 = tested on: ACVR1
ACVR2A = tested on: ACVR2A
ACVR2B = tested on: ACVR2B
ACVRL1 = tested on: ACVRL1
ADCK3 = tested on: T1, ADCK3
T1 construct: gene CABC1

ADCK4 = tested on: ADCK4
AKT1 = tested on: AKT1
AKT2 = tested on: AKT2
AKT3 = tested on: AKT3
ALK(C1156Y) = tested on: ALK(C1156Y)
ALK(L1196M) = tested on: ALK(L1196M)
ALK = tested on: ALK
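Note: KINOMEscan scanMAX binding as percent activity remaining versus control; lower means stronger binding.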

SMILES	Percent Control [1] [%]	Percent Control [2] [%]	Percent Control [3] [%]	Percent Control [4] [%]	Percent Control (ABL1-nonphosphorylated) [%]	Percent Control (ABL1-phosphorylated) [%]	Percent Control (ABL2) [%]	Percent Control (ACVR1B) [%]	Percent Control (ACVR1) [%]	Percent Control (ACVR2A) [%]	Percent Control (ACVR2B) [%]	Percent Control (ACVRL1) [%]	Percent Control (ADCK3) [%]	Percent Control (ADCK4) [%]	Percent Control (AKT1) [%]	Percent Control (AKT2) [%]	Percent Control (AKT3) [%]	Percent Control (ALK(C1156Y)) [%]	Percent Control (ALK(L1196M)) [%]	Percent Control (ALK) [%]
Cl.O=C(Nc1ccc(Oc2ccc3[nH]c(NC(=O)c4ccco4)nc3c2)cc1)Nc1cc(C(F)(F)F)ccc1F [GW683134A]	58	6.2	9.2	17	7.9	21	3.2	82	100	100	100	76	100	100	100	100	100	92	92	88
COc1ccc2c(-c3ccnc(Nc4cccc(OC(F)(F)F)c4)n3)cnn2n1 [GW810372X]	100	100	98	100	100	100	100	100	93	100	100	100	100	100	100	100	100	86	87	88
CC(C)COC(=O)c1ccc2c(c1)/C(=C/Nc1ccc(S(N)(=O)=O)cc1)C(=O)N2 [GW416981X]	100	100	73	100	100	100	100	100	100	100	100	100	100	100	100	100	100	93	94	100
Cl.c1ccc(Cc2nc3ccc(Nc4ncnc5ccccc45)cc3[nH]2)cc1 [GR269666A]	100	100	100	100	96	100	100	100	100	100	100	89	100	100	93	100	100	95	100	99
COc1cc2ncn(-c3cc(O[C@H](C)c4ccccc4Cl)c(C(N)=O)s3)c2cc1OC [GSK237701A]	76	51	39	83	59	81	73	100	100	100	100	100	100	83	100	88	100	100	94	79
COc1ccc2cc(-c3c(-c4ccncc4)nc(-c4ccc(S(C)(=O)=O)cc4C)n3C)ccc2c1 [SB-633825]	83	53	54	86	66	75	62	19	60	100	84	100	100	80	100	94	100	70	73	58
CCn1c(-c2nonc2N)nc2c(C#CC(C)(C)O)nc(OCCNC)cc21.Cl [GSK949675]	96	87	100	91	97	78	100	100	100	100	99	100	100	100	3.7	3.1	0.2	95	100	85
C/C(Nc1ccc(S(N)(=O)=O)cc1)=C1/C(=O)Nc2ccccc21 [GW335962X]	96	100	86	89	88	82	100	100	100	100	100	78	100	100	81	94	88	54	60	54
COc1cccc(-n2ncc3c(N/N=C/c4ccncc4)ncnc32)c1 [GW784752X]	1.7	59	27	1.6	7	1.8	54	54	5.4	81	81	3.7	100	31	100	100	100	95	91	87
NS(=O)(=O)c1ccc(Nc2ncc(-c3ccccc3)o2)cc1 [GW572399X]	100	100	89	100	81	87	88	100	100	100	100	100	100	100	100	100	100	96	96	87
